# Reference: the supplement of paper PMC8728848
# Only a selection was taken, and the strongest signals are over-represented in it overall.
# Legend:
# Test in all cases: glycan array binding signal (z-score within array); higher = stronger binding
# [1] = system: Neu5Ac9Ac(a2-3)Gal(b1-3)GlcNAc; conditions: glycan notation: IUPAC condensed, linker removed
# Method in brief: (§1)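 The binding signal is a Z-score computed within each array. Data were drawn from 3228 arrays in the Consortium for Functional Glycomics database, restricted to those with a known protein sequence. Scores were averaged over arrays of the same protein sequence at different concentrations or buffers, and over linkers, and negative values can be taken as non-binding.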
# [2] = system: Neu5Ac9Ac(a2-6)Gal(b1-4)GlcNAc; conditions: glycan notation: IUPAC condensed, linker removed
# Method in brief: as §1
# [3] = system: Neu5Gc(a2-3)Gal(b1-4)GlcNAc; conditions: glycan notation: IUPAC condensed, linker removed
# Method in brief: as §1
# Neu5Ac(a2-8)Neu5Ac = conditions: glycan notation: IUPAC condensed, linker removed
# Method in brief: as §1
# [4] = system: Neu5Ac(a2-8)Neu5Ac(a2-8)Neu5Ac(a2-8)Neu5Ac(a2-3)[GalNAc(b1-4)]Gal(b1-4)Glc; conditions: glycan notation: IUPAC condensed, linker removed
# Method in brief: as §1
# [5] = system: Neu5Ac(a2-8)Neu5Ac(a2-8)Neu5Ac; conditions: glycan notation: IUPAC condensed, linker removed; mutation: D138V, E140I
# Method in brief: as §1
# Neu5Ac(b2-6)GalNAc = conditions: glycan notation: IUPAC condensed, linker removed
# Method in brief: as §1
# [6] = system: Neu5Ac9Ac(a2-3)Gal(b1-4)GlcNAc; conditions: glycan notation: IUPAC condensed, linker removed; mutation: R125K
# Method in brief: as §1
# [7] = system: Neu5Gc(a2-3)Gal(b1-3)[Fuc(a1-4)]GlcNAc; conditions: glycan notation: IUPAC condensed, linker removed; mutation: R125K
# Method in brief: as §1
# [8] = system: Neu5Gc(a2-3)Gal(b1-4)GlcNAc(b1-3)Gal(b1-4)GlcNAc(b1-2)Man(a1-3)[Neu5Gc(a2-3)Gal(b1-4)GlcNAc(b1-3)Gal(b1-4)GlcNAc(b1-2)Man(a1-6)]Man(b1-4)GlcNAc(b1-4)GlcNAc; conditions: glycan notation: IUPAC condensed, linker removed
# Method in brief: as §1
# Chain of CHI3L1 (Homo sapiens), P36222 (P36222 whole entry): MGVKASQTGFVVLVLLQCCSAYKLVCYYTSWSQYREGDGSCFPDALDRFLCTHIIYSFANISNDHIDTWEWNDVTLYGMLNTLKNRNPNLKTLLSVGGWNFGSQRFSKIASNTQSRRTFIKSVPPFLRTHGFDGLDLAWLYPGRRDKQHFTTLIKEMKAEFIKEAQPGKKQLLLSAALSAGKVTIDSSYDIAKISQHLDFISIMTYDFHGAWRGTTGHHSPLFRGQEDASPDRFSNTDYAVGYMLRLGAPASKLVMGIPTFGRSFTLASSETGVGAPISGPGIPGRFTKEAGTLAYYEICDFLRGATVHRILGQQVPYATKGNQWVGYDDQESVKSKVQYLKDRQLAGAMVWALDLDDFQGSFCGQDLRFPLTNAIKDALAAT
# Chain of Avaren (Actinomycete K97) (chain, as listed by the source): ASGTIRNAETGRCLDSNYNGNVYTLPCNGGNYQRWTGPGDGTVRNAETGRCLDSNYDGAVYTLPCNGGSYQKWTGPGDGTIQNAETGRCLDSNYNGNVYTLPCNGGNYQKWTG
# Chain of C3b (Homo sapiens), P01024 (P01024 23-667): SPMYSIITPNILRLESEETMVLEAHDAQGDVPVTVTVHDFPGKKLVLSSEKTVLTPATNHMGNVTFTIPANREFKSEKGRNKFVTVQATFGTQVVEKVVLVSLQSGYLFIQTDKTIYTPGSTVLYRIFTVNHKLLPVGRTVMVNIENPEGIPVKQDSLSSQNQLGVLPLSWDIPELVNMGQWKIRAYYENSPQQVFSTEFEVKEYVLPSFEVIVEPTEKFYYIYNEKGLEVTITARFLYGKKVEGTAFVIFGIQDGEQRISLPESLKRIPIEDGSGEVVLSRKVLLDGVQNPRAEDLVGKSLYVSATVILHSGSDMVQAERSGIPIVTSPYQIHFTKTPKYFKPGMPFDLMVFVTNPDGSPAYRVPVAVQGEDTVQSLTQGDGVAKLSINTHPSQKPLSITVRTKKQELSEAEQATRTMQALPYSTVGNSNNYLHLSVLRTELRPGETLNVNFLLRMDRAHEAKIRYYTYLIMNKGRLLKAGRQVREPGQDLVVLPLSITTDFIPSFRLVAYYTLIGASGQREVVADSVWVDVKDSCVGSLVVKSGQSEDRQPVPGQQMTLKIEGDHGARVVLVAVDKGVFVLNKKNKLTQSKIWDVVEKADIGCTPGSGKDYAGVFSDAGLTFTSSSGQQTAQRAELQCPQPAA
# Chain of CHT (Homo sapiens) (chain, as listed by the source): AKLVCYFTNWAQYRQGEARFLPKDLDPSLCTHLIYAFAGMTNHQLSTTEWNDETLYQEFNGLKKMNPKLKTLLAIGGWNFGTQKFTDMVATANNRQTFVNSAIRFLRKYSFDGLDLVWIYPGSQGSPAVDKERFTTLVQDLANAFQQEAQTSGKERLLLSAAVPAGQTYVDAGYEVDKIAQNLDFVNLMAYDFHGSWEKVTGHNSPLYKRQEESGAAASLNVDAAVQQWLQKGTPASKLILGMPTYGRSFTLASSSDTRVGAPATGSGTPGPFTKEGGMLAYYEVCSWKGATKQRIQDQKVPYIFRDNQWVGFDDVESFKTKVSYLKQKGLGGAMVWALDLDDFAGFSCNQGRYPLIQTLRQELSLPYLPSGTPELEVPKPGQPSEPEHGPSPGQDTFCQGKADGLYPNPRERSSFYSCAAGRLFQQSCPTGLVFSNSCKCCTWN
# Chain of 6RG (Lolium perenne), B9U140 (B9U140 entry or part of it): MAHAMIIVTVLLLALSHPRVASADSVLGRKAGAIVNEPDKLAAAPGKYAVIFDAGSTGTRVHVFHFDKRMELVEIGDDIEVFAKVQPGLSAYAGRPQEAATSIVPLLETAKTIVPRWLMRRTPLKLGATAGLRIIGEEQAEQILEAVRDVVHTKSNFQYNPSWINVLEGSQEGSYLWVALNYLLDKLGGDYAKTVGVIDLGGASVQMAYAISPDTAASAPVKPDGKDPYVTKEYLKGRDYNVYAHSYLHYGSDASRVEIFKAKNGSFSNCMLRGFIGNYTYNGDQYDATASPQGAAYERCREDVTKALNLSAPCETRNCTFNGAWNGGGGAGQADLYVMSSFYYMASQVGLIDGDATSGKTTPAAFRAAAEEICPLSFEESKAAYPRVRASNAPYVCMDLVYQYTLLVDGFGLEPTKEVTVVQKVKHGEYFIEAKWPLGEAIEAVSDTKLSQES
# Chain of 6RG (Lolium perenne) (chain, as listed by the source): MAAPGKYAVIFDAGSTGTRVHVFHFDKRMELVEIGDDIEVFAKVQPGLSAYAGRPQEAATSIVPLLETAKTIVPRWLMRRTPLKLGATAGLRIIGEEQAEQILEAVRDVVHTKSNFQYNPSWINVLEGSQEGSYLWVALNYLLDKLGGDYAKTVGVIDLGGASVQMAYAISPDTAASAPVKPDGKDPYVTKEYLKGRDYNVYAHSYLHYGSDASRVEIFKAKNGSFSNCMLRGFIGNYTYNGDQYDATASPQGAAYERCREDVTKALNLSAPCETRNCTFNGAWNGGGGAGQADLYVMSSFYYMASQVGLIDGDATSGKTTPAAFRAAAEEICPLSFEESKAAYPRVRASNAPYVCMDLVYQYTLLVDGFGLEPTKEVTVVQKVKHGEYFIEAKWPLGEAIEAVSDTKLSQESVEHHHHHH
# Chain of Neurocan (Homo sapiens), O14594 (O14594 other isoform, or with tags, fused parts or gaps): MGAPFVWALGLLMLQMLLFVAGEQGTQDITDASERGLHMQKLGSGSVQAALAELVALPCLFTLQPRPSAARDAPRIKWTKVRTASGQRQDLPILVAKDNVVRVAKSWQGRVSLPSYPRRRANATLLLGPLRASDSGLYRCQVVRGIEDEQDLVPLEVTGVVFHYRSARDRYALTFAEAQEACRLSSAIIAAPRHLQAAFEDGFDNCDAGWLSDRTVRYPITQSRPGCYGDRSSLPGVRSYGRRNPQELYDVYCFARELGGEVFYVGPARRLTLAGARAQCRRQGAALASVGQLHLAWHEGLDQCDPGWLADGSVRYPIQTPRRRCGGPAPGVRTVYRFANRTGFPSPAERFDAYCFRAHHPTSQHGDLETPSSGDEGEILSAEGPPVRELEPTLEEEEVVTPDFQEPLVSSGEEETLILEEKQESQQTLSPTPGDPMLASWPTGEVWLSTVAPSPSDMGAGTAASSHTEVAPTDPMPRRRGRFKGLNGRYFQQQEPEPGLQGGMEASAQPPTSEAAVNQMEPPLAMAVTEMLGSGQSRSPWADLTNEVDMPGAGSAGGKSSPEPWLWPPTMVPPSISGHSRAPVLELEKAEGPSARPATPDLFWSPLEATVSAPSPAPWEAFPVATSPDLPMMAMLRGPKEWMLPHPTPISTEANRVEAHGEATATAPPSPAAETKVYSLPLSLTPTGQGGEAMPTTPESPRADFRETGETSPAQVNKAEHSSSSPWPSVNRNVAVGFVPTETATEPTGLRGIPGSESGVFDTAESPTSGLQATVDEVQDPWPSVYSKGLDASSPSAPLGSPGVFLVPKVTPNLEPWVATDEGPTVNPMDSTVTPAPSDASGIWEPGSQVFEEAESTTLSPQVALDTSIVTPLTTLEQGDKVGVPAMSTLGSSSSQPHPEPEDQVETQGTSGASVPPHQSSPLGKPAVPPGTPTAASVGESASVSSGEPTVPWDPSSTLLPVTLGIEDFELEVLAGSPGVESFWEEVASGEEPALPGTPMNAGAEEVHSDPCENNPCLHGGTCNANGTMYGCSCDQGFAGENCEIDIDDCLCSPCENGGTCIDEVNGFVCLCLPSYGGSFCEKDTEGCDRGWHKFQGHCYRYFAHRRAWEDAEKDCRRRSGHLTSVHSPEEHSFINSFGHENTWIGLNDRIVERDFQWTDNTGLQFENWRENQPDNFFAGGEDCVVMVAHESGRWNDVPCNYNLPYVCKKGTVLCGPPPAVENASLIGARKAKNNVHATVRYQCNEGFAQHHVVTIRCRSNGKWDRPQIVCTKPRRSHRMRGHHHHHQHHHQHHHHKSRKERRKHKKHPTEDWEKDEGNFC
substance,measurement,setting,value
MpAFP RI GFP (Marinomonas primoryensis),glycan array binding signal (z-score),[1],0.228
same,glycan array binding signal (z-score),[2],-0.772
"Neurocan (Homo sapiens), O14594",glycan array binding signal (z-score),[3],-0.18
"CHI3L1 (Homo sapiens), P36222",glycan array binding signal (z-score),Neu5Ac(a2-8)Neu5Ac,-0.091
same,glycan array binding signal (z-score),[1],-0.07
"C3b (Homo sapiens), P01024",glycan array binding signal (z-score),[4],-0.102
"6RG (Lolium perenne), B9U140",glycan array binding signal (z-score),[2],2.52
CHT (Homo sapiens),glycan array binding signal (z-score),[5],-0.166
6RG (Lolium perenne),glycan array binding signal (z-score),Neu5Ac(a2-8)Neu5Ac,-0.273
Avaren (Actinomycete K97),glycan array binding signal (z-score),Neu5Ac(b2-6)GalNAc,-0.14
"Siglec-8 (Homo sapiens), Q9NYZ4",glycan array binding signal (z-score),Neu5Ac(a2-8)Neu5Ac,0.014
same,glycan array binding signal (z-score),[1],-0.078
same,glycan array binding signal (z-score),[6],-0.109
same,glycan array binding signal (z-score),[7],-0.465
same,glycan array binding signal (z-score),[8],0.025
same,glycan array binding signal (z-score),[3]; mutation: R125K,-0.109
